Among the data in PubChem BioAssay (EPA / NIEHS) are outcome and AC50 values, retold here.

Experiment [1] in a line: CEETOX_H295R_OHPROG: CeeTox H295R High-throughput Steroidogenesis Assay for OH-Progesterone (OHPROG) (AID 2283435). The conditions noted are these: actives raise or lower the signal. In outline:
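H295R adrenal cells prestimulated 48 h with 10 uM forskolin, then exposed 48 h to chemical (0.1% DMSO final). 17alpha-hydroxyprogesterone in medium quantified by HPLC-MS/MS; bidirectional fit versus DMSO, with MTT viability measured in the same wells.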

The nature of experiment [2]: CEETOX_H295R_ESTRADIOL: CeeTox H295R High-throughput Steroidogenesis Assay for Estradiol (AID 2283440).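 Note: estradiol secreted into medium quantified by LC-MS/MS after dansyl derivatisation.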 The conditions noted are these: actives raise or lower the signal. A digest of the protocol:
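Estradiol secreted into the medium was measured by tandem mass spectrometry after liquid-liquid extraction and dansylation. Human H295R cells had been forskolin-primed (10 uM, 48 h) before a 48 h chemical exposure with 0.1% DMSO.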

Experiment [3] in a line: CEETOX_H295R_PROG: CeeTox H295R High-throughput Steroidogenesis Assay for Progesterone (PROG) (AID 2283442).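 For AC50: human H295R adrenal cells primed with 10 µM forskolin before dosing.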 The conditions noted are these: actives raise or lower the signal. In outline: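 Steps: seed H295R cells and let them adhere overnight; prime 48 h with 10 uM forskolin; dose with compound in DMSO at 0.1% final for 48 h; extract medium steroids with MTBE; measure progesterone by LC-MS/MS. MTT viability was run in the same wells.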

Read-out in experiment [4]: Tumor necrosis factor receptor superfamily member 6 (Homo sapiens) (UniProt P25445)
The experiment can be described thus: LTEA_HepaRG_FAS: Life Technologies and Expression Analysis (LTEA) Assay for Fas cell surface death receptor (FAS) using HepaRG (AID 2283447). The note with it: mRNA level, 48 h; actives raise or lower the signal. In outline:
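Differentiated HepaRG cells in serum-free induction medium were exposed 48 h to 8 half-log concentrations up to 100 uM in 0.5% DMSO, in duplicate. FAS mRNA was measured by qRT-PCR normalised to ACTB, GAPDH and POLR2A; bidirectional fit versus DMSO.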

Read-out in experiment [5]: Fatty acid synthase (Homo sapiens) (UniProt P49327)
The experiment can be described thus: LTEA_HepaRG_FASN: Life Technologies and Expression Analysis (LTEA) Assay for Fatty Acid Synthase (FASN) using HepaRG (AID 2283448).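 For AC50: differentiated human HepaRG liver cells in serum-free induction medium.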 The conditions noted are these: mRNA level, 48 h; actives raise or lower the signal. In outline: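 Differentiated HepaRG cells in serum-free induction medium exposed 48 h in duplicate to eight half-log concentrations, top 100 uM, 0.5% DMSO. FASN mRNA by qRT-PCR normalised to ACTB, GAPDH, POLR2A; bidirectional fit versus DMSO.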

Read-out in experiment [6]: Cyclin D2 (CCND2), CCND2 (gene 894)
Put plainly: LTEA_HepaRG_CCND2: Life Technologies and Expression Analysis (LTEA) Assay for Cyclin D2 (CCND2) using HepaRG (AID 2283449).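 Note: CCND2 transcript measured by TaqMan qRT-PCR and normalised to three housekeeping genes.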 The conditions noted are these: mRNA level, 48 h; actives raise or lower the signal. In outline: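 Chemicals in 0.5% DMSO, eight half-log concentrations from 100 uM top, were applied in duplicate for 48 h to human HepaRG cells in serum-free induction medium. CCND2 mRNA by TaqMan qRT-PCR, normalised to ACTB/GAPDH/POLR2A; bidirectional fit versus DMSO.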

A short description of experiment [7]: CEETOX_H295R_CORTIC: CeeTox H295R High-throughput Steroidogenesis Assay for Corticosterone (CORTIC) (AID 2283437).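 Note: corticosterone secreted into medium quantified by mass spectrometry.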 The conditions noted are these: actives raise or lower the signal. In outline:
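H295R adrenal cells prestimulated 48 hours with 10 uM forskolin, then exposed 48 hours to chemical in 0.1% DMSO. Corticosterone in medium measured by HPLC-MS/MS after MTBE extraction; MTT viability in the same wells; bidirectional fit versus DMSO.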

Experiment [8] in a line: CEETOX_H295R_CORTISOL: CeeTox H295R High-throughput Steroidogenesis Assay for Cortisol (AID 2283438).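 Note: cortisol secreted into medium quantified by LC-MS/MS.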 The conditions noted are these: actives raise or lower the signal. A digest of the protocol:
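Forskolin-primed H295R cells (10 uM, 48 h) treated 48 h with test chemical in 0.1% DMSO. Cortisol in medium quantified by MTBE extraction and HPLC-MS/MS; bidirectional fit vs DMSO, MTT viability in same wells.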

The nature of experiment [9]: CEETOX_H295R_DOC: CeeTox H295R High-throughput Steroidogenesis Assay for DOC (AID 2283439). The note with it: actives raise or lower the signal. In outline: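 H295R cells prestimulated 48 h with 10 uM forskolin, then exposed 48 h to test chemical (0.1% DMSO final). Medium 11-deoxycorticosterone measured by HPLC-MS/MS after MTBE extraction; bidirectional fit vs DMSO, viability checked by MTT in same wells.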

SMILES strings stand for the structures. Activity calls are given as the source filed them. Rule for the calls: active = hit-call score of the fitted dose curve at least 0.9, where 1 is the maximum; inactive = score below 0.9.

Sequence of Fatty acid synthase (Homo sapiens) (P49327 whole entry, looked up): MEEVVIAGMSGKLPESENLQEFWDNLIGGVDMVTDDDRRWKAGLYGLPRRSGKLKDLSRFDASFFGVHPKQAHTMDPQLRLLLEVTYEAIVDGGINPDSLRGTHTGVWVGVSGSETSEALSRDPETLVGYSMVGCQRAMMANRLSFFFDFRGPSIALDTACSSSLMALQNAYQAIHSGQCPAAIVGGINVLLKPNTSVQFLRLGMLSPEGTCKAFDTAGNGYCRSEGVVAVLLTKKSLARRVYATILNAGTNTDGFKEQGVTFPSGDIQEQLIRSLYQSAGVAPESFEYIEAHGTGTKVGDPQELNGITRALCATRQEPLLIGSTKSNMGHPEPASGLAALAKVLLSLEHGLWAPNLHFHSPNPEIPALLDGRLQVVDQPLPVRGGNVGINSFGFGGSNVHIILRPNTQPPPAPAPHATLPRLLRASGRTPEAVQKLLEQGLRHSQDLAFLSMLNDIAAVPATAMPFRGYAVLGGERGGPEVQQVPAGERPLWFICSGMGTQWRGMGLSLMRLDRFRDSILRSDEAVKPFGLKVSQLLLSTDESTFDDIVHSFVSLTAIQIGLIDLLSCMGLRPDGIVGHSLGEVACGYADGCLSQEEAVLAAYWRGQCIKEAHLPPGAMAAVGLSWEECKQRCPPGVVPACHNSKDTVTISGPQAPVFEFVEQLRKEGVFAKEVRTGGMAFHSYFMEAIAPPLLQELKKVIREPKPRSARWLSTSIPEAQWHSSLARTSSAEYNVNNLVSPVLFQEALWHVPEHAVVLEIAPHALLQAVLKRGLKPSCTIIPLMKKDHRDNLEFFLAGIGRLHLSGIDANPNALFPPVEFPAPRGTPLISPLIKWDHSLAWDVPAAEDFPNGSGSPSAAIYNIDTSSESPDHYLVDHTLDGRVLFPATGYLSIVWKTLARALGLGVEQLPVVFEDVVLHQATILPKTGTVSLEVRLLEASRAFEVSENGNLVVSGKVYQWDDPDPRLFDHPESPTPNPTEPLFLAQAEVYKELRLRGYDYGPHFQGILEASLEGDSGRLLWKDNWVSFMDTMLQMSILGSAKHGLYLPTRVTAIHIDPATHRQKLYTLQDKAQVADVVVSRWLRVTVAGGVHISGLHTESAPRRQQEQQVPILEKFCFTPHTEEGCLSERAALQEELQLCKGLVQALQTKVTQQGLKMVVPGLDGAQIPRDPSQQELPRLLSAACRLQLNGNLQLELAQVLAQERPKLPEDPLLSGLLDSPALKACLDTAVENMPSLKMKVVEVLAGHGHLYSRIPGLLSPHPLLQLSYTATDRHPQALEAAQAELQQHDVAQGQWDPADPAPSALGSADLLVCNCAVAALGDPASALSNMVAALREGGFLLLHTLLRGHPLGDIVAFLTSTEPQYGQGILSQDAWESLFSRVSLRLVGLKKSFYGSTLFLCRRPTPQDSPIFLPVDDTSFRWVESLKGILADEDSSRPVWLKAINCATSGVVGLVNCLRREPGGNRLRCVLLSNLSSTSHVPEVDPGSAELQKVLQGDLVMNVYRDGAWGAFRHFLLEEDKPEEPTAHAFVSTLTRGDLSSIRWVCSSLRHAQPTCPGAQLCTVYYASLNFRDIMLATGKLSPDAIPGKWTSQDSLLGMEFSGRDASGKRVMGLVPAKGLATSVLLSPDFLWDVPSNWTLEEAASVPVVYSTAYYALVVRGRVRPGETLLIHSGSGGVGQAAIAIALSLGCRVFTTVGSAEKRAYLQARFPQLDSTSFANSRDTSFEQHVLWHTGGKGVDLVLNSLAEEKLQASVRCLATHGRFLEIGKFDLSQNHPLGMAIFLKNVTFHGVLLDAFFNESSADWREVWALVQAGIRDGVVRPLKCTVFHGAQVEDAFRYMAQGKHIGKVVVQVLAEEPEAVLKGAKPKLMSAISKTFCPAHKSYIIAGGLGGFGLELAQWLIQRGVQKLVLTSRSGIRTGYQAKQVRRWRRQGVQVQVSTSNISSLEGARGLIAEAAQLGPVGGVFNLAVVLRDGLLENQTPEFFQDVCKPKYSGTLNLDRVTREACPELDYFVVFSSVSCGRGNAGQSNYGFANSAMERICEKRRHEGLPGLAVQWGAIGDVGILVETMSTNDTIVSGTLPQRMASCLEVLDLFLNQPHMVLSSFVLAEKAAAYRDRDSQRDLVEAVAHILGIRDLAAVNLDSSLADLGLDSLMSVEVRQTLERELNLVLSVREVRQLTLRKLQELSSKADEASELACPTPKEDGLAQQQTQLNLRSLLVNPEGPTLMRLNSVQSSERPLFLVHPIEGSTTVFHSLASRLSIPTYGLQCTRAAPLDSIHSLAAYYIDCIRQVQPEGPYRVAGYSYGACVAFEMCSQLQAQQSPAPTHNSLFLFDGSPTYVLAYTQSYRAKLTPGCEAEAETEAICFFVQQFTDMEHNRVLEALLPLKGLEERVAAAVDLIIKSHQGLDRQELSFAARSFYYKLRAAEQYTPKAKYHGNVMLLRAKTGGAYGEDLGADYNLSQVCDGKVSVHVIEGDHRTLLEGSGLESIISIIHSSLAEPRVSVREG

What is called AC50 is the concentration at which the activity in the assay is half-maximal. `CN/C(=N\[N+](=O)[O-])NCc1cnc(Cl)s1`: the outcome in experiment [1], in experiment [2], in [3], in [4] and in experiment [6] was inactive. Also, the AC50 in [5] is 50 µM (active).
In the case of `CCCCC(C#N)(Cn1cncn1)c1ccc(Cl)cc1` (stereo unspecified), the concentration at half-maximal activity (AC50) in experiment [1] was 4.02 µM (active); in [8], 0.832 µM (active); in experiment [9], 36.5 µM (active); in experiment [5] it was 22.1 µM (active). Besides, the call in experiment [7], in experiment [3], in experiment [4] and in [6] was inactive.
`CCN(CC)c1nc(C)cc(OP(=S)(OC)OC)n1`: the call in [1], in [8], in [4] and in experiment [6] was inactive. Besides, the half-maximal activity concentration (AC50) in experiment [7] is 24.7 µM (active); in experiment [9], 36.2 µM (active); in experiment [2], 1.22 µM (active); in experiment [3] it was 45.8 µM (active); in [5], 27.4 µM (active).
Consider `N#Cc1c(Cl)cccc1Cl`, for which the outcome in [1], in experiment [7], in [8], in [9], in experiment [2] and in experiment [3] was inactive. Besides, the compound was called inactive in experiment [4], in experiment [5] and in [6].
For the compound `CC1(C)CON(Cc2ccccc2Cl)C1=O`, the outcome in [1], in experiment [2], in experiment [3], in [4], in [5] and in experiment [6] was inactive.
As to `N#CN=C1SCCN1Cc1ccc(Cl)nc1`, the result in [1], in [7], in [8], in experiment [9], in experiment [3] and in experiment [4] was inactive. Further, the outcome in experiment [5] and in experiment [6] was inactive.
`CCCC(=NOCC)C1=C(O)CC(CC(C)SCC)CC1=O` (stereo unspecified): the compound was classed as inactive in [1], in experiment [7], in experiment [8], in experiment [9], in experiment [2] and in experiment [3]. Further, the call in experiment [4], in [5] and in experiment [6] was inactive.
For `COCC(=O)N(c1c(C)cccc1C)C(C)C(=O)OC` (stereo unspecified), the compound was called inactive in experiment [1], in experiment [2], in [3], in experiment [4] and in experiment [5]. Also, the half-maximal activity concentration (AC50) in [6] was 0.0815 µM (active).
As to `COP(=S)(OC)Oc1ccc([N+](=O)[O-])c(C)c1`, the figures for the AC50 in [1], in experiment [9] and in experiment [3] were 2.22 µM (active), 2.48 µM (active) and 2.59 µM (active), respectively. In addition, the compound was called inactive in experiment [7], in [8], in [2], in experiment [4], in [5] and in experiment [6].
In the case of `CC(C)Nc1nc(Cl)nc(NC(C)C)n1`, the compound was called inactive in [1], in [2], in experiment [3], in experiment [4], in experiment [5] and in experiment [6].
Regarding `CC1(C)C(C=C(Cl)Cl)C1C(=O)OC(C#N)c1cccc(Oc2ccccc2)c1` (stereo unspecified), the result in experiment [1], in experiment [7], in [8], in [9], in experiment [2] and in [3] was inactive. Moreover, the outcome in experiment [4], in experiment [5] and in experiment [6] was inactive.
For `CCCCC(O)(Cn1cncn1)c1ccc(Cl)cc1Cl` (stereo unspecified), the AC50 in experiment [4] is 87.4 µM (active); in [5], 85.7 µM (active). In experiment [6], the result was inactive.
Consider `Cc1ccc(N=CN(C)C=Nc2ccc(C)cc2C)c(C)c1`, for which the compound was called inactive in [4] and in [5].
With `CS(=O)(=O)c1cc(C(F)(F)F)ccc1C(=O)c1cnoc1C1CC1`, the compound was classed as inactive in [4], in experiment [5] and in experiment [6].
`CCOc1nc(F)cc2nc(S(=O)(=O)Nc3c(Cl)cccc3Cl)nn12`: the result in experiment [4], in experiment [5] and in [6] was inactive.
Take `Cc1cnc(C2=NC(C)(C(C)C)C(=O)N2)c(C(=O)O)c1` (stereo unspecified): the result in experiment [4], in experiment [5] and in experiment [6] was inactive.
For the compound `CC(C)C1(C)N=C(c2ncccc2C(=O)O)NC1=O` (stereo unspecified), the compound was classed as inactive in experiment [4] and in [5].
As to `N#Cc1c[nH]cc1-c1cccc2c1OC(F)(F)O2`, the call in experiment [4] and in experiment [6] was inactive. Moreover, the AC50 in experiment [5] is 1.51 µM (active).
On to `O=P(O)(O)CCCl`, for which the result in experiment [4] and in experiment [5] was inactive.
Consider `CN=C=S`, for which the result in [4], in experiment [5] and in experiment [6] was inactive.
Consider `CC(C)N1C(=O)c2ccccc2NS1(=O)=O`, for which the result in experiment [4], in experiment [5] and in experiment [6] was inactive.
Consider `COC(=O)c1c(C(F)F)nc(C(F)(F)F)c(C2=NCCS2)c1CC(C)C`, for which the outcome in experiment [4], in experiment [5] and in [6] was inactive.
On to `O=c1n(Cl)c(=O)n(Cl)c(=O)n1Cl`, for which the compound was called inactive in experiment [4], in experiment [5] and in [6].
Regarding `Nc1c(Cl)c(F)nc(OCC(=O)O)c1Cl`, the call in experiment [4], in experiment [5] and in experiment [6] was inactive.
As to `Nc1c(Cl)c(Cl)nc(C(=O)O)c1Cl`, the call in [4], in experiment [5] and in [6] was inactive.
For the compound `Cc1cc(C)nc(Nc2ccccc2)n1`, the result in experiment [4] and in experiment [5] was inactive.
Take `Cn1c(-c2ccccc2)cc(-c2ccccc2)[n+]1C`: the compound was classed as inactive in [4] and in experiment [6]. Further, in experiment [5], the AC50 is 11.7 µM (active).
In the case of `CC(C)N1C(=O)N(c2ccccc2)CSC1=NC(C)(C)C`, the compound was classed as inactive in [4], in experiment [5] and in [6].
Turning to `C=C(C)CN(CC)c1c([N+](=O)[O-])cc(C(F)(F)F)cc1[N+](=O)[O-]`, the compound was classed as inactive in [4], in experiment [5] and in [6].
Regarding `COP(=O)(OC)O/C(C)=C/C(=O)N(C)C`, the compound was classed as inactive in experiment [4], in experiment [5] and in [6].
Regarding `CCOP(=O)(OCC)Oc1nc(Cl)c(Cl)cc1Cl`, the outcome in [4] and in [6] was inactive. The half-maximal activity concentration (AC50) in experiment [5] was 60.2 µM (active).
As to `OC(c1ccc(Cl)cc1)(c1ccc(Cl)cc1)C(Cl)(Cl)Cl`, the AC50 was 50 µM (active) in experiment [4] and 34.8 µM (active) in experiment [5].
On to `COc1ccc(-c2ccccc2)cc1NNC(=O)OC(C)C`, for which the compound was called inactive in experiment [4], in [5] and in experiment [6].
On to `CCCCOCN(C(=O)CCl)c1c(CC)cccc1CC`, for which the outcome in experiment [4], in experiment [5] and in experiment [6] was inactive.
For `CSC(=O)c1c(C(F)F)nc(C(F)(F)F)c(C(=O)SC)c1CC(C)C`, the compound was called inactive in experiment [4], in experiment [5] and in [6].
In the case of `COC(=O)N(C(=O)N1CO[C@@]2(C(=O)OC)Cc3cc(Cl)ccc3C2=N1)c1ccc(OC(F)(F)F)cc1`, the call in experiment [4] and in experiment [6] was inactive. Moreover, in [5], the AC50 was 18.8 µM (active).
With `CCNC(=O)NC(=O)C(C#N)=NOC`, the outcome in [5] and in [6] was inactive.
Regarding `COc1cc(OC)nc(NC(=O)NS(=O)(=O)c2ncccc2OCC(F)(F)F)n1`, the outcome in experiment [4] and in [5] was inactive. Besides, in [6], the AC50 is 0.223 µM (active).
Turning to `O=C(O)c1c(Cl)ccc2cc(Cl)cnc12`, the outcome in [4], in [5] and in [6] was inactive.
On to `CO/N=C(/C1=NOCCO1)c1ccccc1Oc1ncnc(Oc2ccccc2Cl)c1F`, for which the AC50 is 50 µM (active) in [4] and 62.7 µM (active) in experiment [5]. Also, the compound was classed as inactive in experiment [6].
Take `CS(=O)(=O)c1ccc(C(=O)C2C(=O)CCCC2=O)c([N+](=O)[O-])c1`: the call in experiment [4], in experiment [5] and in [6] was inactive.
Turning to `COC(=O)NS(=O)(=O)c1ccc(N)cc1`, the result in [4], in experiment [5] and in experiment [6] was inactive.
For `CC(C)=CC1C(C(=O)OCc2coc(Cc3ccccc3)c2)C1(C)C` (stereo unspecified), the result in [4], in [5] and in experiment [6] was inactive.
Consider `CC1(C)C(C(=O)OC(C#N)c2cccc(Oc3ccccc3)c2)C1(C)C` (stereo unspecified), for which the call in [4], in experiment [5] and in [6] was inactive.
Consider `CNC(=O)N(C)c1nnc(C(C)(C)C)s1`, for which the outcome in experiment [4] and in [5] was inactive.
Turning to `C=CCOC(=O)C(C)(C)OC(=O)c1cc(-n2c(=O)cc(C(F)(F)F)n(C)c2=O)ccc1Cl`, the compound was classed as inactive in [4], in experiment [5] and in experiment [6].
Regarding `Clc1cccc(C(Cl)(Cl)Cl)n1`, the result in [4], in experiment [5] and in experiment [6] was inactive.
